This experiment is described as follows: mtPTP inhibition via calcium retention, dose response, biochemical, dry powder samples, uHTS hits, Calcium Green-5N (AID 743360). The settings on record: isolated mitochondria, Ca retention capacity.

Values joined by “and” are separate entries in the source; they are usually repeats but may differ in a detail not shown here. Identical values can stand only once. A number with no mark means an inactive call. Active and inactive are the calls of the source.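 How the source made its calls: active means calcium retention capacity relative to untreated control above about 1.1 ratio (limit read from the data); inactive means the rest.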

In PubChem BioAssay AID743360 (Molecular Libraries Program, Specialized Chemistry Center, …, 2014) one finds CRC/CRC0 ratio data, which are given here for 17 compounds.

`O=C(Nc1ccc(Br)cc1)c1cc(C2CC2)on1`: the CRC/CRC0 ratio at 12.5 uM (higher = more inhibition) is 1.06. Turning to `COc1ccc(Cl)cc1C(=O)Nc1ccc(N(C)C)cc1`, the CRC/CRC0 ratio at 12.5 uM (higher = more inhibition) was 1.18 (active). In the case of `CCCc1cc(C(=O)Nc2ccc(Br)cc2)no1`, the CRC/CRC0 ratio at 12.5 uM (higher = more inhibition) is 1.02.

Turning to `COc1ccc(Cl)cc1C(=O)Nc1ccc(CN2CCNCC2)cc1`, the CRC/CRC0 ratio at 12.5 uM (higher = more inhibition) is 1.65 (active). Turning to `O=S(=O)(Nc1ccc(CN2CCCCC2)cc1)c1cccc(Cl)c1`, the CRC/CRC0 ratio at 12.5 uM (higher = more inhibition) was 1.03. As for `O=C(Nc1cccc(Cl)c1)c1cc(-c2ccc(Cl)cc2)on1`, the figure is more than 1; as for `O=S(=O)(Nc1ccc(CCN2CCCCC2)cc1)c1ccc(F)c(Cl)c1`, 1.07. `COc1ccc(Cl)c(C(=O)Nc2ccc(CCN3CCN(C(=O)OC(C)(C)C)CC3)cc2)c1`: the CRC/CRC0 ratio at 12.5 uM (higher = more inhibition) is 1.11 (active).

Take `O=C(Nc1cc(Cl)ccc1F)c1cc(-c2cccc(O)c2)on1`: the CRC/CRC0 ratio at 12.5 uM (higher = more inhibition) is 6.53 (active). As for `O=C(Nc1ccc(CCN2CCCCC2)cc1)c1cccc(OCc2ccccc2)c1`, the figure is 3.04 (active); as for `O=S(=O)(Nc1ccc(CCN2CCCCC2)cc1)c1cccc(Cl)c1`, 1.12 (active); as for `COc1ccc(Cl)cc1C(=O)Nc1ccc(CN2CCN(C(=O)OC(C)(C)C)CC2)cc1`, 1.33 (active). As for `CCN(CC)c1ccc(NC(=O)c2ccc(OC)c(Cl)c2)cc1`, the figure is 0.976. In the case of `CCCc1cc(C(=O)Nc2c(F)cc(F)cc2Br)no1` it was 1.13 (active); in that of `Cc1ccc(NC(=O)c2cc(-c3cccc(O)c3)on2)cc1Cl`, 2.58 (active); in that of `O=C(Nc1cccc(Cl)c1)c1cc(-c2cccc(O)c2)on1`, 5.47 (active) and 7.74 (active). `COc1ccc(Cl)cc1C(=O)Nc1ccc(N2CCN(C)CC2)cc1`: the CRC/CRC0 ratio at 12.5 uM (higher = more inhibition) is 1.2 (active).
